The list is not random: actives were taken first. Their share in the collection is about 2.4%.
D2 PAM-1: positive allosteric modulators of human D2 dopamine receptor; potentiation, % (test concentration not listed); 360,000 tested, 0.23% active; AID 624464; DiscoveRx D2 beta-arrestin cells, luminescence, 90 min; 100% = 57 uM dopamine signal; in the data active means potentiation above about 50%; inconclusive means mostly about 30% to 49%
Target sequence (P14416 whole entry, looked up): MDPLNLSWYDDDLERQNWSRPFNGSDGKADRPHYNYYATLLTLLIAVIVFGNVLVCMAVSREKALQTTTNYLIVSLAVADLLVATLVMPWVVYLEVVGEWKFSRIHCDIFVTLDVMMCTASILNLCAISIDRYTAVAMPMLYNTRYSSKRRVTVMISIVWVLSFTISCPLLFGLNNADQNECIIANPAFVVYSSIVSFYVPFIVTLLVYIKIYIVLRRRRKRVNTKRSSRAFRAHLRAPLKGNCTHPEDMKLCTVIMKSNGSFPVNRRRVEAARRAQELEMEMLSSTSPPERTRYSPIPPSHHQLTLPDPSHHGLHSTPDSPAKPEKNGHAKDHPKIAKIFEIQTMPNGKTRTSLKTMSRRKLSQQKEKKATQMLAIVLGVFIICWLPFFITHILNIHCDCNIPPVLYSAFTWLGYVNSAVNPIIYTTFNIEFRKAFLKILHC
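PathHunter D2 cells, attached overnight at 37 deg C, received compound in DMSO plus dopamine at EC20 (50 nM final) for 90 min at 37 deg C. Beta-arrestin recruitment was read as luminescence after 1 h with detection reagent at ambient temperature.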
D2 antagonist: antagonists of human D2 dopamine receptor | P14416 | inhibition, % at 10 µM | HEK293 TREx D2 cells, calcium flux, dopamine EC80 | 340,000 tested, 2% active; in the data active means inhibition above about 30%; inactive means below that, where a call was filed
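Tetracycline-induced HEK293 T-REx cells expressing D2 force-coupled to calcium signalling were dye-loaded, exposed to compound for 180 s, then challenged with an EC80 of dopamine; calcium flux was followed kinetically for a further 180 s.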
D2 PAM-2: positive allosteric modulators of human D2 dopamine receptor | HEK293 T-REx D2, calcium flux, EC20 dopamine potentiation | potentiation, % at 10 µM | 340,000 tested, 0.34% active;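 active means potentiation over 3 SD above the plate norm, cut at about 30% in these data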
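Primary screen. Calcium kinetics in induced HEK293 T-REx D2 cells: compound pre-addition 180 s, EC20 dopamine, 180 s more.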
D2 ag-1: agonists of human D2 dopamine receptor (beta-arrestin); P14416; DiscoveRx PathHunter D2 beta-arrestin, luminescence, 90 min; 100% = 57 uM dopamine signal; activation, % (concentration not given with the values); 360,000 tested, 0.084% active; in the data active means activation above about 40%; inconclusive means between about 15% and that limit
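DiscoveRx PathHunter D2 beta-arrestin cells (2,100/well) attached overnight, then compound-stimulated 90 min at 37 C in HBSS/10 mM HEPES/0.1% Tween-20 buffer; beta-galactosidase complementation read by luminescence after 1 h at ambient temperature. Dopamine 57 uM final (EC100) as control.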
D2 ag-2: agonists of human D2 dopamine receptor | P14416 | HEK293 T-REx D2 cells, calcium flux agonist mode | activation, % at 2 µM | 340,000 tested, 0.53% active;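 active means activation over 3 SD above normal in the single-dose calcium agonist read, cut at about 30% in these data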
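Tetracycline-induced HEK293 T-REx cells with force-coupled D2 receptor, plated overnight at 30 C, loaded with no-wash calcium dye. After a 10 s baseline, compound was pin-added and calcium flux read kinetically for 180 s; calcium rises flagged agonists.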
Large screens that a line does not name were inactive.

COc1cc(-c2nnc(NC(=O)CCS(=O)(=O)c3ccc(F)cc3)o2)cc(OC)c1OC	none
CC(C)(C)C1COc2ccccc2N1C(=O)c1ccccc1Cl (stereo not given)	none
COCc1cc(C)n(CC(=O)N2CCCC2)c(=O)c1C#N	D2 antagonist 30.8
COc1ccc(/C=C/C(=O)O)cc1COc1cccc(C)c1	D2 antagonist 40.3
CCN1CCN(CCCN(Cc2ccco2)C(=S)Nc2cc(Cl)ccc2C)CC1	D2 antagonist 42
COc1ccc(Cn2c(-c3ccc(C)cc3)nc3c(c(=O)c4ccccc4n3C)c2=O)cc1	D2 antagonist 37
Cc1c(CN2CCCCC2)c(O)n(CCCO)c(=O)c1C#N	none
CC(=O)OC1CC2(C)/C(=N\O)CCC2C2CCc3cc(O)ccc3C12 (stereo not given)	D2 ag-1 41.5 (no result: D2 antagonist, D2 PAM-2, D2 ag-2)
CCCCOc1ccc(NC2=NC3(CCCCC3)N=C(N)N2)cc1	D2 antagonist 35
Cc1ccc(NC(=O)Cc2ncc(C(F)(F)F)cc2Cl)cc1Cl	D2 antagonist 44
COc1ccc(CNS(=O)(=O)c2cnc(N)nc2)cc1	none (no result: D2 PAM-1, D2 antagonist, D2 ag-1, D2 ag-2)
COc1ccc(S(=O)(=O)N2CCCCC2c2cc(C(=O)Nc3ccccc3)no2)cc1 (stereo not given)	none (no result: D2 antagonist, D2 PAM-2, D2 ag-2)
CC1(C(=O)OCC(=O)NC(=O)NCc2ccccc2)CC1(Cl)Cl (stereo not given)	D2 antagonist 31
Cc1ccc(S(=O)(=O)N(C)C)cc1NC(=S)NC12CC3CC(CC(C3)C1)C2	D2 antagonist 77.8
N/C(=N\OC(=O)c1cccc(Cl)c1)c1cccnc1	D2 PAM-1 138.0, D2 ag-1 inconclusive
Cc1ccc(C(=O)Nc2ccccc2C(=O)OCc2cc(=O)n3nc(C4CC4)sc3n2)cc1	none (no result: D2 PAM-1, D2 antagonist, D2 ag-1)
N/C(=N\OC(=O)c1ccc2c(c1)OCO2)c1cccc(Br)c1	D2 PAM-1 106.3, D2 ag-1 inconclusive
Cc1cccnc1NC1CCCCC1	none
CCOc1ccc(CCNC(=O)Cn2c(C)c3cnn(-c4ccccc4)c(=O)c3c2C)cc1	none (no result: D2 PAM-1, D2 antagonist, D2 ag-1)
COc1ccc(NC2=C(C(C)=O)C(c3ccc(OC)cc3)C(C(C)=O)C(C)(O)C2)cc1 (stereo not given)	none
Brc1ccccc1OCCCCN1CCCCC1	D2 antagonist 76
COc1ccc2occ(CC(=O)Nc3ccc(S(=O)(=O)Nc4nc(C)cc(C)n4)cc3)c2c1	none (no result: D2 PAM-1, D2 antagonist, D2 ag-1)
COc1ccc(C(CNC(=O)c2oc3c(Cl)cccc3c2C)N2CCCC2)cc1 (stereo not given)	D2 antagonist 39.1
CC1Cc2ccccc2N1C(=O)c1cc2cccnc2n(C)c1=O (stereo not given)	none
O=C(c1ccc([N+](=O)[O-])cc1)N1CCN(C(=O)c2cccs2)CC1	none (no result: D2 antagonist, D2 ag-2)
COc1cccc(CNC(=O)Cn2c(=O)oc3cc(S(=O)(=O)N4CCCCCC4)ccc32)c1	none (no result: D2 PAM-1, D2 antagonist, D2 ag-1, D2 ag-2)
CCOC(=O)C1(CCc2ccccc2)CCN(Cc2c(O)cccc2OC)CC1	D2 antagonist 37
COc1ccc(CC(=O)OCC(=O)Nc2ccc3[nH]c(=O)[nH]c3c2)cc1	D2 PAM-1 inconclusive
O=C(CSc1cccc(C(F)(F)F)c1)Nc1ccc(Cl)cc1Cl	D2 antagonist 48.6
Cc1cc(Nc2ccc(Br)cc2)n2nc(-c3ccccc3C)nc2n1	none (no result: D2 PAM-1, D2 antagonist, D2 ag-1)
O=C(O)CCc1ccc(-c2ccc(Cl)cc2)n1-c1cccc(C(F)(F)F)c1	none (no result: D2 PAM-1, D2 antagonist, D2 ag-1)
COc1ccc(S(=O)(=O)n2ccnc2)cc1C(C)(C)C	none (no result: D2 PAM-1, D2 antagonist, D2 ag-1)
N/C(Cc1ccc([N+](=O)[O-])cc1)=N\OC(=O)c1ccc([N+](=O)[O-])cc1	D2 PAM-1 61, D2 ag-1 42
CCN(CC)S(=O)(=O)c1cc(NC(=O)C2CCN(c3ncnc4sc(C)c(C)c34)CC2)ccc1Cl	D2 antagonist 36
Cc1ccccc1C(=O)Nc1ccnn1C1CCN(CCCc2ccccc2)CC1	D2 ag-1 inconclusive
COc1ccc(-[n+]2c(C)cc(/C=C3\Sc4ccccc4N3C)cc2C)cc1	D2 antagonist 47.7, D2 ag-2 54.9
CCCCn1c(N)c(N(CCOC)C(=O)CC(NC(=O)c2ccccc2)c2ccccc2)c(=O)[nH]c1=O (stereo not given)	none
Cc1cc2oc(C(=O)N(Cc3ccccc3)c3ccccn3)cc(=O)c2cc1Cl	none (no result: D2 antagonist, D2 PAM-2, D2 ag-2)
CC(C)N(Cc1ccccc1)C(=O)CN1C(=O)c2ccccc2C1=O	none
CC(=O)c1cccc(NC(=O)COC(=O)c2ccccc2C)c1	none
CCOC(=O)c1cccc(NC(=O)COc2ccc([N+](=O)[O-])cc2)c1	none (no result: D2 antagonist, D2 PAM-2, D2 ag-2)
COc1cc(-c2nc(C(=O)NC3CCN(Cc4ccccc4)CC3)cc3c2[nH]c2ccccc23)cc(OC)c1OC	D2 antagonist 74
COc1ccc(-c2cnc(C)o2)cc1S(=O)(=O)Nc1ccc(F)cc1F	none (no result: D2 PAM-1, D2 antagonist, D2 PAM-2, D2 ag-1)
CC(C)Cc1nnc(NS(=O)(=O)Cc2ccccc2)s1	D2 antagonist 32
CCOC1=C2CN(S(=O)(=O)c3ccc(C)cc3)[C@@H](c3cccs3)C[C@H]2[C@H]2C(=O)N(c3ccccc3)C(=O)[C@H]2C1	none (no result: D2 antagonist, D2 PAM-2, D2 ag-2)
O=C(O)c1cc(S(=O)(=O)O)ccc1O	D2 antagonist 42.4
Cc1oc(-c2ccc(C(=O)NC(C)c3ccccc3)cc2)nc1CS(=O)(=O)c1ccccc1 (stereo not given)	none (no result: D2 PAM-1, D2 antagonist, D2 ag-1)
CCN(CC)S(=O)(=O)c1ccc(C)c(C)c1	none
CC(C)c1ccc2oc(-c3ccc(Cl)c(NC(=O)c4cccs4)c3)nc2c1	none (no result: D2 PAM-1, D2 antagonist, D2 ag-1)
Cc1cc(C(=O)NCCN2CCN(c3cccc(Cl)c3)CC2)n(-c2ccccc2)n1	none
O=C(Cc1ccccc1[N+](=O)[O-])NC1CCN(Cc2ccccc2)CC1	D2 antagonist 48
COC(=O)COc1ccc(NC(=O)Cn2nc(-c3ccccc3)c3ccccc3c2=O)cc1	none
Cc1ccc(C)c(-c2csc(N/N=C/c3ccco3)n2)c1	none (no result: D2 PAM-2)
Cc1cc(NS(=O)(=O)c2ccc(NC(=O)c3ccc([N+](=O)[O-])c(Cl)c3)cc2)no1	none (no result: D2 antagonist, D2 PAM-2, D2 ag-2)
CC1O[C@@H](OC2C(COC3OC(CO)C(O)[C@H](O)C3O)OC(OC3CC[C@]4(C)C(CC[C@@]5(C)[C@@H]4CC=C4[C@@H]6CC(C)(C)CC[C@]6(CO)C(O)C[C@]45C)C3(C)C)C(O)C2O)C(O)C(O)C1O (stereo not given in full)	none (no result: D2 antagonist, D2 PAM-2, D2 ag-2)
CC(=O)NNC(=O)CN1C(=O)/C(=C/c2ccccc2)SC1=S	D2 antagonist 74
O=C(Nc1cccnc1)c1cccc(S(=O)(=O)N2CCCCC2)c1	D2 antagonist 52.6
Nc1nc(CN2CCN(C(=O)c3ccco3)CC2)nc(Nc2cccc(Cl)c2)n1	D2 ag-1 inconclusive, D2 ag-2 38
COc1cccc(OC)c1C(=O)Nc1ccccc1C(=O)N1CCCC1	none
O=C(CCc1ccc(Oc2cc([N+](=O)[O-])cc([N+](=O)[O-])c2)cc1)Nc1cccc(Cl)c1	D2 PAM-1 64, D2 ag-1 inconclusive
COc1ccc(N2CCN(C(=O)c3cc(S(=O)(=O)N4CCCCCC4)ccc3OC)CC2)cc1	D2 antagonist 40
CCOC(=O)N1CCN(Cc2ccccn2)CC1	D2 PAM-2 44.2
CCOC(=O)N1CCC(NC(=O)c2ccc(Cl)cc2)CC1	none
COc1cccc(-c2nc(CS(=O)(=O)CC(=O)Nc3ccc(C)c(Cl)c3)c(C)o2)c1	none (no result: D2 PAM-1, D2 antagonist, D2 ag-1)
CCc1ccc(-n2nc3ccc(NC(=O)COc4ccc(OC)cc4)cc3n2)cc1	none (no result: D2 PAM-1, D2 antagonist, D2 ag-1)
C=CCn1c(/N=C/c2ccc(N(C)C)cc2)nc2ccccc21	none (no result: D2 antagonist, D2 PAM-2, D2 ag-2)

Screening results deposited in PubChem by National Center for Advancing Translational Sciences (NCATS).
